# A selection: hits, their analogues and other compounds. The true share with any hit is near 19%.
# TDP1 cell noCPT: qHTS for Inhibitors of human tyrosyl-DNA phosphodiesterase 1 (TDP1): qHTS in cells in absence of CPT | DT40 Tdp1-/- hTDP1 cells, no CPT, ATP luminescence, 48 h | Potency, µM (doses to about 46.2 µM), inactives show top-dose activity change, negative = growth inhibition, hits mostly inhibitors | 15% of 420,000 active | AID 686978, 2013; note: nearly all actives have a fitted effect of over 55% in size
#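 Seeded 400 DT40-hTDP1 cells/well (vehicle DMSO, no 20 nM CPT); pinned compounds; ≥48 hr at 37 °C; CellTiter-Glo luminescence as viability measure.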
# KB-3-1 cytotox: kills parental KB-3-1 adenocarcinoma cells; KB-3-1 viability, CellTiter-Glo ATP luminescence, 72 h; Potency, µM (top dose mostly 46.1 µM), most hits filed as cytotoxic; 1.4% of 400,000 active; AID 1347075; note: nearly all actives have a fitted effect of over 60% in size
#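 Using CellTiter-Glo luminescence, growth of non-resistant KB-3-1 adenocarcinoma cells is assessed 72 h after pin-tool compound addition at 37 °C. Normalized responses across the concentration series yield fitted curves.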
# HT1080 IDH1KD tx: kills HT-1080 cells with IDH1 knockdown; HT-1080 IDH1 knockdown viability, ATP luminescence, 48 h; Potency, µM (doses to about 46.1 µM), inactives show at the highest dose activity, negative = toxicity, most hits filed as cytotoxic; 2% of 360,000 active;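 note: 0% = DMSO wells and -100% = cell-free medium wells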
#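 Luminescent ATP read-out (CellTiter-Glo, 10 min at room temperature) after 48 h compound exposure at 37 °C gave viability of IDH1-knockdown HT-1080 cells. Activity was normalised to DMSO and cell-free wells, then fitted as concentration-response curves.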
# DT40 TDP1 CPT: growth inhibition of DT40 Tdp1-/-;hTDP1 cells with camptothecin (screen for TDP1 inhibitors); chicken DT40 Tdp1-/-;hTDP1 cells + 20 nM CPT, ATP luminescence, 48 h; Potency, µM (highest dose often 46.2 µM), for the others: at the highest dose activity change, negative = growth inhibition, most hits filed as inhibitors; 12% of 420,000 active; note: nearly all actives have a fitted effect of over 55% in size
#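 Chicken DT40 Tdp1-/- cells complemented with human TDP1, 400 cells/well, exposed to compounds plus 20 nM camptothecin for at least 48 h at 37 C; viability read as ATP content by CellTiter-Glo luminescence.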
# KB-V1 cytotox: kills drug-selected multidrug resistant KB-V1 cells; KB-V1 MDR cells viability, CellTiter-Glo, 72 h; Potency, µM (doses to about 46.1 µM), usual class: cytotoxic; 3.4% of 400,000 active; note: nearly all actives have a fitted effect of over 60% in size
#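 Luminescent ATP read-out (CellTiter-Glo, 10 min) measures survival of drug-selected KB-V1 MDR cells after 72 h, 37 degrees C compound exposure. Medium: phenol-red-free DMEM, 10% FBS. Values from fitted concentration-response curves.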
# HT1080NT lethal: kills 2HG-producing HT-1080-NT fibrosarcoma cells; HT-1080-NT fibrosarcoma viability, CellTiter-Glo ATP luminescence, 48 h; 1.6% of 360,000 active; AID 686970; Potency, µM (titrated, usually from 46.1 µM), without a hit: top-dose activity, negative = less viability, actives largely listed as cytotoxic;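 note: NT is the 2HG producing partner of a matched IDH1 knockdown line; 0% = DMSO-treated cells and -100% = media-only wells without cells; nearly all actives have a fitted effect of over 55% in size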
#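 HT-1080-NT fibrosarcoma cells (2HG-overproducing), 750 cells/well in RPMI with 5% FBS, dosed after 2 h and incubated 48 h at 37C. CellTiter-Glo luminescence normalized to DMSO and no-cell wells; concentration-response curves fitted and classed.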
# * marks the source's active call; other numbers are inactive results; i = inactive; ? = inconclusive; . = no result shown; ! = not confirmed by another sample; [ ] = dose if it differs, or a comment. Calls come from the whole dose curve; as a rule, active = well fitted curve in the direction sought with a large enough effect; inconclusive = small, poorly fitted or top-dose-only effect, or another doubt; inactive = no such curve, though single readings can be large; an effect the other way counts as inactive or inconclusive. Unless noted, % is set by controls: 0 for no effect and ±100 for the full control effect; potency is the fitted concentration of half-maximal effect.
SMILES,TDP1 cell noCPT,KB-3-1 cytotox,HT1080 IDH1KD tx,DT40 TDP1 CPT,KB-V1 cytotox,HT1080NT lethal
C/C(=N\NC(=O)c1ccc(CN2CCc3ccccc3C2)cc1)c1ccccc1O,8.2µM*,15µM*,21µM*,12µM*,?,?
COc1ccc(NC(=O)C(=O)NCC2CCCN2S(=O)(=O)c2cccs2)cc1 (centres undefined),2.1µM*,?,?,2.3µM*,?,?
CCN(CC)C(=O)c1c(-c2ccccc2)c(-c2ccccc2)nn(C)c1=O,-1%,.,.,5%,.,.
Cc1ccc(S(=O)(=O)Oc2ccccc2[N+](=O)[O-])cc1,?,i,-5%,-2%,i,-4%
CN(C(=O)COC(=O)c1ccc(=O)n(Cc2ccccc2)n1)c1ccccc1,18µM*,i,5%,15µM*,i,14%
O=C(c1ccccc1)c1cc([N+](=O)[O-])ccc1N1CCCC1,-32%,?,-19%,-25%,i,-7%
C1=C/C(=C2/C=Cc3ccccc32)c2ccccc2N1,-93%,4.6µM*,.,?,2.3µM*,.
O=[N+]([O-])c1cccc(/C=N/Nc2nc(NCc3ccccc3)nc(N3CCOCC3)n2)c1O,?,i,?,13µM*,i,?
N/C(=N\OC(=O)CCCc1ccccc1)c1ccccc1Cl,2%,i,18%,-5%,?,30%
CN(C)S(=O)(=O)N1CCN(CC(O)COc2ccc(-c3ccccc3)cc2)CC1 (centres undefined),12µM*,i,-7%,21µM*,i,-13%
Cc1ccc(C2c3[nH]c4ccccc4c3CCN2C(=O)c2ccc(N(C)C)cc2)cc1 (centres undefined),21µM*,.,.,21µM*,.,.
COC(=O)c1sccc1-n1cccc1C(=O)C(=O)Nc1ccc(F)cc1,-10%,i,-7%,10%,i,-16%
Cc1cc(NC(=O)CSc2ncnc3c2cnn3-c2cccc(Cl)c2)no1,?,i,14%,-2%,i,4%
CN(Cc1nccs1)C(=O)C1CCC(=O)N(CCCc2ccccc2)C1 (centres undefined),5%,i,-1%,-23%,i,21%
COc1ccccc1CNc1ccc(-c2nc(-c3cccc(C)c3)no2)cc1[N+](=O)[O-],-15%,i,.,-1%,i,.
COc1ccccc1NC(=O)COC(=O)Cn1cnc2c1c(=O)n(C)c(=O)n2C,-11%,i,10%,?,i,7%
COc1ccc(OC)c(N(CC(N)=O)S(=O)(=O)c2ccc(OC)c(OC)c2)c1,-12%,i,-17%,-6%,i,-1%[9.24 µM]
CCOC(=O)c1cc(CC)sc1N1C(=O)CC(Sc2ccccc2C(=O)O)C1=O (centres undefined),4.1µM*,i,-3%,2.9µM*,i,-5%
COc1ccc(CN2CC[C@H]3C=CC[C@@H](C(=O)Nc4ccccc4)[C@H]3C2=O)cc1OC,10µM*!,i,.,?,?,.
CCN(CC)C(=S)SCC(=O)c1ccccc1,?,i,-13%,?,i,1%
CCOc1ccc(C(=O)c2cn(CC(=O)Nc3cc(OC)cc(OC)c3)c3ccc(F)cc3c2=O)cc1,21µM*,i,.,?,i,.
